Compound activity: PubChem, several laboratories
An excerpt weighted towards active compounds, which were near 2.7% of everything screened.
Shn3 3UTR inh: Schnurri-3 reporter inhibition in Clone20 osteoblasts | AID 588674 | actives 0.52% (n = 360,000) | inhibition, % at 12.5 µM | Clone20 osteoblast Shn3 3'UTR firefly luciferase, 24 h;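 active = mean inhibition of at least 75% with every replicate also reaching 75%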;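 also: 0% = median of neutral control wells and 100% = pilot-screen positive control compound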
MITF TRPM1 inh: reduces MITF-dependent TRPM1 promoter luciferase signal; SK-MEL-5 TRPM1 promoter luciferase, 24 h; inhibition, % at 12.5 µM; actives 0.83% (n = 330,000); AID 488899;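 active = mean inhibition across replicates of 60% or more, whatever share of single replicates reaches that level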
HIF-2a inh: HIF-2a inhibition | inhibition, % at 18.8 µM | 786-0 RCC cells HIF-2a reporter, luciferase luminescence, overnight | AID 624352 | actives 0.72% (n = 360,000);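 active = inhibition of the luminescence signal of 40% or more relative to plate controls, in a single-dose primary screen at 18.75 µM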
CF NFkB block: cystic fibrosis NF-kB activation inhibition; KKLEB NF-kB-GFP reporter, PAF-induced, GFP fluorescence overnight; inhibition, % at 5 µM; actives 0.86% (n = 360,000); AID 588850;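 active = at least 50% inhibition at 5 µM, scaled per plate between neutral and stimulator controls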;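 also: PAF is a Pseudomonas aeruginosa culture filtrate used as stimulus; plate controls were PAF-stimulated DMSO wells for no effect and unstimulated DMSO wells for full effect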
Peg3 prom inh: reduces Peg3 promoter-driven luciferase expression in HeLa. inhibition, % at 20 µM. HeLa PEG-Prom luciferase reporter, luminescence, overnight. actives 1.7% (n = 360,000). AID 588405;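 active = inhibition of at least 50% at 20 µM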
KKLEB tox: reduces viability of KKLEB cystic fibrosis airway cells; KKLEB CF airway cells viability, ATPlite luminescence, overnight; active compounds read low; cells stimulated with P. aeruginosa culture filtrate; activity change (cytotoxicity), % at 5 µM; actives 0.36% (n = 360,000); AID 602141;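 active = corrected activity change at or below -50% at 5 µM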
Numbers without * were called inactive; . = not tested or not shown; ! = a repeat was not active.

SMILES	Shn3 3UTR inh	MITF TRPM1 inh	HIF-2a inh	CF NFkB block	Peg3 prom inh	KKLEB tox
COc1ccc2c(c1)C(C)=CC(C)(C)N2S(=O)(=O)c1ccc(C)cc1	59.3	49.2	12.1	48.9	30.6	-26.8
Cc1ccc(-c2cc(C(=O)Nc3ccccc3C(N)=O)c3ccccc3n2)o1	16.7	.	6.6	-12.5	52.2*	-10.6
COC(=O)c1cccc(Nc2nc(-c3cccnc3)nc3ccccc23)c1	14.7	11.7	-5.4	34.4	42.6	-11.9
COc1cc(C(=O)N2CCC2(C)C(=O)O)cc(OC)c1OC (stereo unspecified)	-21.5	.	12.7	10.4	4.6	-6.2
CC1=CC(C)(C)N(S(=O)(=O)c2ccc(C)cc2)c2cc(C)ccc21	24.9	36.4	5.6	51.4*	31.1	-28.7
C[C@]12c3[nH]c4ccc(Cl)cc4c3CCN1C(=O)[C@@H](CC(=O)NCC13CC4CC(CC(C4)C1)C3)C[C@@H]2C(=O)N1CCCCC1	34.0	2.7	-16.0	36.8	56.4*	-24.2
COc1ccc(CN2CCC(N(CCc3ccccc3)Cc3ccccc3)CC2)c(OC)c1	89.2*	-4.8	18.9	26.3	62.9*	-9.1
N#C/C(=C(\O)Cc1ccccc1)c1nc2ccccc2[nH]1	89.6*	4.0	-2.3	22.1	16.8	-25.2
CCN(CC)CCCNc1ncnc2scc(-c3ccc(F)cc3)c12	-5.3	4.8	15.5	-4.9	8.4	-1.1
C#CCOCCOCCOCCNc1nc(N2CCN(C(=O)CCCCCCCCCCNC(=O)[C@H](CCCCN)n3cc(C[C@@H](C)CC)nn3)CC2)nc(N2CCN(C(=O)CCCCCCCCCCNC(=O)[C@H](CCCN=C(N)N)n3cc(C[C@@H](C)CC)nn3)CC2)n1	77.0	103.9*	41.0*	12.1	101.3*	0.2
CCCCCc1ccc(OCCOCCn2c[n+](C)c3ccccc32)c(CCCCC)c1	93.4*	76.8*	9.0	37.9	104.7*	-42.8
Cc1cc2cc(CN(CC3CCCO3)C(=S)Nc3ccccc3)c(=O)[nH]c2cc1C (stereo unspecified)	90.3*	8.0	14.5	3.7	36.8	-4.9
NC(=O)c1cccc(-c2coc3c(C(=O)NCc4ccccc4)cccc23)c1	8.6	.	-241.3	-2.5	-144.3	11.3
CN(CC(=O)Nc1ccccc1Cl)C(=O)c1cccc(S(=O)(=O)N2CCN(c3ccccc3)CC2)c1	87.4*	27.9	10.4	15.7	13.2	-4.4
COc1ccc(-n2cc(-c3ccc(C)cc3)[n+]3c2SCC3)cc1	78.9	70.7*	9.6	-12.1	14.2	7.8
CCOC(=O)N(C)c1c(CC)nc2c(OCc3ccccc3C)cccn12	14.1	.	3.0	4.0	16.2	-13.6
COc1ccc(CN2C(=O)/C(=C/c3ccncc3)SC2=S)cc1	37.0	10.3	43.1*	45.4	67.5*	-18.2
COc1ccc2c(c1OC)CN1CCc3cc4c(cc3[C@@H]1[C@@H]2O)OCO4	-14.5	-2.7	-40.0	-1.1	-37.2	-14.9
O=C(/C=C/Nc1ccc(F)cc1F)c1ccco1	-39.2	-2.0	-72.9	-10.0	-12.9	-57.6*
Cc1cc(C)c2nc(NC(=O)c3ccc([N+](=O)[O-])o3)sc2c1	-5.1	14.1	-127.3	-29.6	-77.2	-5.6
C#CCOCCOCCOCCNc1nc(N2CCN(C(=O)CCCCCCCCCCNC(=O)Cn3cc(C[C@@H](C)O)nn3)CC2)nc(N2CCN(C(=O)CCCCCCCCCCNC(=O)[C@@H](CCSC)n3cc(CCO)nn3)CC2)n1	9.9	79.2*	-3.8	14.7	-69.8	-10.2
COc1c(C)cc(C(O)c2ncc(-c3ccccc3)[nH]2)cc1C (stereo unspecified)	-6.4	.	15.9	26.3	22.5	-7.7
O=C(NC1CCCC1)C(c1ccccc1)n1c(-c2ccc3c(c2)CCO3)nc2ccccc21 (stereo unspecified)	.	.	-10.1	.	.	.
COc1cccc(Nc2nc(C(N)Cc3ccc(Cl)cc3)cs2)n1 (stereo unspecified)	-15.2	.	12.0	15.3	98.6*	-13.6
COC(=O)C1=C(C)N(Cc2ccccc2)C(=NCc2ccccc2)N[C@H]1c1cccc(F)c1	-0.3	51.3	6.5	28.6	101.0*	-14.7
SMILES	Shn3 3UTR inh	MITF TRPM1 inh	HIF-2a inh	CF NFkB block	Peg3 prom inh	KKLEB tox
CS(=O)(=O)c1ccc2nc(NC(=O)Nc3ccc(Cl)c(Cl)c3)sc2c1	10.6	-13.6	5.4	25.2	41.3	-6.8
COc1ccc(C2OC(CCc3ccccc3)CC3=C2C(=O)OC(C)(C)O3)cc1 (stereo unspecified)	-0.3	.	8.5	15.0	13.7	2.3
C[C@@H]1CN([C@H](C)CO)S(=O)(=O)c2ccc(C#Cc3ccccc3F)cc2O[C@H]1CN(C)C(=O)c1ccc2c(c1)OCO2	38.3	.	-25.4	12.5	56.5*	0.8
CCOC(=O)c1c(NC(=O)COc2ccccc2OCC)sc2c1CC(C)(C)NC2(C)C	-85.9	84.4*	17.5	-19.1	106.5*	-2.8
O=C(NC(c1ccc(Cl)cc1)c1ccccn1)C1CCN(CCOc2ccc(Cl)cc2Cl)CC1 (stereo unspecified)	-5.8	.	-22.4	8.6	99.6*	-14.2
CCOC(=O)c1sc(NC(=O)Nc2ccccc2)cc1C	17.7	-106.3	-252.5	28.2	-230.8	-51.3*
CC(C)(CO)NCc1c(OCc2ccc(Cl)cc2)ccc2ccccc12	16.6	-9.8	-54.3	10.8	53.7*	-1.3
O=C(CCN1C(=O)NC2(CCCC2)C1=O)Nc1ccc(-c2nc3ccccc3s2)cc1	21.6	-43.5	-113.1	-5.3	100.5*	-20.4
O=C1C(Nc2ccc(O)cc2)=C/C(=N/S(=O)(=O)c2cccs2)c2ccccc21	99.8*	108.2*	40.1*	92.9*	105.9*	-64.6*
COC(=O)CCSc1cc(NCCOC(C)=O)c([N+](=O)[O-])c2nonc12	-28.3	-2.4	13.2	16.9	10.2	-0.1
CC(=O)c1ccc(NC(=O)c2ccc([N+](=O)[O-])o2)cc1	-66.4	17.6	19.8	10.6	30.9	0.3
COC(=O)c1ccccc1NC(=O)CSCC(=O)Nc1ccccc1	13.0	11.3	23.0	-3.5	10.8	-69.2*
CCC(=O)NC(c1ccco1)c1cc(Br)c2cccnc2c1O (stereo unspecified)	37.6	.	16.8	-8.4	49.7	18.7
CCC(CC)C(=O)N(C)c1c(C)nc2c(OCC3CCCCC3)cccn12	-14.3	.	9.6	24.1	14.6	-19.4
COc1ccc(CNn2c(-c3cccs3)nc3ccccc3c2=O)cc1OC	-15.9	-1.3	-2.6	-14.0	52.8*	-13.0
